The results in this text go back to PubChem BioAssay (NCI).

Each structure is given as a SMILES string. The panel holds about 83,000 compounds, 20% with a hit somewhere; the sample as a whole holds those more often.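 Assay: single dose, 48 h. Readout: percent growth (0 = no net growth; negative = cell death). Active: <10.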 Values without a mark were called inactive. Calls of active or inactive are those of the source.

In one assay the test system is SW-620 colon. The assay is described as follows: NCI-60 one-dose screen, 48 h (100 = growth as untreated, 0 = no growth, -100 = all killed). The following applies: 10 µM unless noted.
Consider `CCN(C)S(=O)(=O)Nc1cccc(Nc2ncnc3cc(NC(=O)CCl)ccc23)c1Cl`, for which the growth is -53.5% (active).

For `CC(=O)Oc1ccc(C)cc1C`, the growth was 108%.

As for `O=C1NC2(Nc3ccccc31)C(=O)Nc1c(Cl)cc(Cl)cc12` (centres undefined), the growth was 100%.

Consider `O=C(Nc1ccc(Oc2cccc(Cl)c2)c(Cl)c1)c1cnccn1`, for which the growth was 22.7%.

Turning to `Cc1ccc2c(n1)C(=O)C(Br)=C(CC(C)C)C2=O`, the growth was 64%.

For `Cc1[nH]c(C(=O)Nc2ccc(C(=O)N3CCN(c4cc5c(cc4F)c(=O)c(C(=O)O)cn5C4CC4)CC3)cc2OC(C)C)c(Cl)c1Cl`, the growth is 96.3%.

As to `COC1=CC(c2ccc[nH]2)=N/C1=C\c1[nH]c(C)c(CC(=O)OCc2ccccc2)c1CCC(=O)OCc1ccccc1`, the growth is -30.9% (active).

With `C=C1C(=O)O[C@H]2[C@H]1CC/C(COC(=O)/C=C\C(=O)NCc1ccc(Cn3c(=O)sn(CCI)c3=O)cc1)=C\CC[C@@]1(C)O[C@@H]21`, the growth was 8.21% (active).

With `CCOC(=O)c1c(C(=O)c2cn(C)c3ccc(Br)cc23)c(-c2cn(C)c3ccc(Br)cc23)n(NC(=O)OC(C)(C)C)c1C`, the growth was 91.8% [100 µM].

Take `O=C1/C(=C/c2ccccc2O)CC/C1=C\c1ccccc1O`: the growth was 55.1%.

On to `CCOc1ccccc1Cn1ccnc1CCc1c(Cl)c(O)cc(O)c1C(=O)OC`, for which the growth is 104%.

`CCCNc1nc2ccccc2c2c1S(=O)(=O)c1ccc(Cl)cc1C2=O`: the growth is -4.27% (active).

For `COC1=CC(c2ccc[nH]2)=N/C1=C\c1[nH]c(C)c(C(=O)OC(C)C)c1C`, the growth was -29.2% (active).

For `COc1ccc(C2=C(Nc3ccc(C(=O)Nc4ccccc4)cc3)C(=O)N(C)C2=O)cc1`, the growth was 106%.

With `CCCCCOC(=O)c1c(C)[nH]c(/C=C2\N=C(c3ccc[nH]3)C=C2OC)c1C`, the growth is -1.61% (active).

Turning to `O=C(Nc1ccc(OS(=O)(=O)c2ccc(F)cc2)cc1)C1CCCCCC1`, the growth was 88.9%.

`COc1ccc(Nc2nnc(-c3ccc(OC)c(OC)c3)o2)cc1`: the growth was 97.7%.

As to `CS(=O)(=O)Nc1cc(-c2ccc3ncnc(Nc4ccc5c(cnn5Cc5cccc(F)c5)c4)c3c2)cnc1Cl`, the growth is 18.4%.

Take `O=C(CN1CCCCC1)Nc1nc(-c2cc3ccccc3oc2=O)cs1`: the growth was 99.2%.

Take `Cc1ccc(Nc2cc(N)nc(N)n2)cc1Cl`: the growth was 112%.

As to `CC/C(=C(/c1ccc(Cl)cc1)c1ccc(OCCN(C)C)cc1)c1ccc(Cl)cc1`, the growth is 55.8%.

Take `O=c1c2ccccc2n2cnc3ccc(Cl)c1c32`: the growth was 79.2%.

Turning to `N#CSc1c[nH]c2cccc(/C=C/C(=O)/C=C(/C=C/c3cccc4[nH]cc(SC#N)c34)OB(F)F)c12`, the growth was -35% (active).

Take `Cc1cc(C)c2c(c1)N(C)c1ncnc(-n3cnc4cc(C)ccc43)c1CC2C` (centres undefined): the growth is 21.4%.

For `N=C(N)c1ccc(-c2ccc(-c3ccccc3)o2)cc1`, the growth was -75.7% (active).

As for `COC(=O)c1c(C)nc(C)c2c1C(=O)C(Br)=C(NCc1ccccc1)C2=O`, the growth is 16.7%.

Regarding `COc1ccc(/C=C(\C#N)n2nnc3cc(Cl)ccc32)cc1`, the growth is 8.09% (active).

On to `COc1cc2c(c(OC)c1OC)CCC(c1cccc(C(=O)Nc3cccc(Cl)c3)c1)O2` (centres undefined), for which the growth was 99.2%.

On to `COc1ccc(Nc2ncc(Br)c(NCCCNC(=O)C3CCCC3)n2)cc1`, for which the growth is 41.2%.

For the next assay, the system named is MCF7 breast. The description is as above. The following applies: 10 µM unless noted.
For `Fc1cc2c(cc1Cl)N(c1ncnc3ccc(-c4ccc5n[nH]nc5c4)cc13)CC2`, the growth is 80.3%.

Turning to `COc1ccc(-c2noc(C(=O)O)c2-c2cc(OC)c(OC)c(OC)c2)cc1`, the growth was 18.9%.

For the compound `C=C1C(=O)O[C@H]2[C@H]1CC/C(Cn1cc(-c3ccccc3)nn1)=C\CC[C@@]1(C)O[C@@H]21`, the growth is -60.1% (active).

Take `O=C(NCCCl)Nc1ncccc1OCc1ccccc1`: the growth was 96.3%.

As to `COc1ccc(/C=N/C2=C(C#N)C(c3ccccc3)c3ccc4ccccc4c3O2)cc1` (centres undefined), the growth is 12.2%.

With `CCOC(=O)c1cc(C)n(-c2ccc(C(=O)O)cc2)c1C`, the growth was 67.1%.

For `COc1cc(NS(=O)(=O)c2ccc(-c3cnc(C4CC4)o3)cc2)ccc1F`, the growth was 12.7%.

With `CC(=O)N1N=C(c2ccc(Nc3nc(Nc4ccccc4)nc(Nc4ccccc4)n3)cc2)CC1c1cccc([N+](=O)[O-])c1` (centres undefined), the growth was 91.4%.

Regarding `COc1cc(C2c3cc(OC(C)=O)c(OC)cc3CC3C(=O)OCC32)ccc1OC(C)=O` (centres undefined), the growth is 101%.

For the compound `O=c1c2cccc3c(N4CCCC4)ccc(c32)c2nc3ccccc3n12`, the growth is 50.1%.

Take `CCC(C)(C)C(=O)O[C@H]1C[C@@H](C)C=C2C=C[C@H](C)[C@H](CC[C@@H]3CC(SCCN)CC(=O)O3)[C@H]21` (some centres undefined): the growth was 79.9%.

With `CCN(C)S(=O)(=O)Nc1cccc(Nc2ncnc3cc(NC(=O)CCl)ccc23)c1Cl`, the growth is -5.68% (active).

Take `CC(=O)Oc1ccc(C)cc1C`: the growth is 77.7%.

With `O=C1NC2(Nc3ccccc31)C(=O)Nc1c(Cl)cc(Cl)cc12` (centres undefined), the growth was 88.9%.

As for `O=C(Nc1ccc(Oc2cccc(Cl)c2)c(Cl)c1)c1cnccn1`, the growth is 20.3%.

`Cc1ccc2c(n1)C(=O)C(Br)=C(CC(C)C)C2=O`: the growth is 93.2%.

Turning to `Cc1[nH]c(C(=O)Nc2ccc(C(=O)N3CCN(c4cc5c(cc4F)c(=O)c(C(=O)O)cn5C4CC4)CC3)cc2OC(C)C)c(Cl)c1Cl`, the growth is 88.8%.

Take `COC1=CC(c2ccc[nH]2)=N/C1=C\c1[nH]c(C)c(CC(=O)OCc2ccccc2)c1CCC(=O)OCc1ccccc1`: the growth was 4.14% (active).

For `C=C1C(=O)O[C@H]2[C@H]1CC/C(COC(=O)/C=C\C(=O)NCc1ccc(Cn3c(=O)sn(CCI)c3=O)cc1)=C\CC[C@@]1(C)O[C@@H]21`, the growth was 24.8%.

On to `CCOC(=O)c1c(C(=O)c2cn(C)c3ccc(Br)cc23)c(-c2cn(C)c3ccc(Br)cc23)n(NC(=O)OC(C)(C)C)c1C`, for which the growth is 78.3% [100 µM].

Take `O=C1/C(=C/c2ccccc2O)CC/C1=C\c1ccccc1O`: the growth is 24.3%.

As for `CCOc1ccccc1Cn1ccnc1CCc1c(Cl)c(O)cc(O)c1C(=O)OC`, the growth is 91.7%.

For the compound `CCCNc1nc2ccccc2c2c1S(=O)(=O)c1ccc(Cl)cc1C2=O`, the growth was 8.27% (active).

With `COC1=CC(c2ccc[nH]2)=N/C1=C\c1[nH]c(C)c(C(=O)OC(C)C)c1C`, the growth was -35.5% (active).

With `COc1ccc(C2=C(Nc3ccc(C(=O)Nc4ccccc4)cc3)C(=O)N(C)C2=O)cc1`, the growth was 102%.

For the compound `CCCCCOC(=O)c1c(C)[nH]c(/C=C2\N=C(c3ccc[nH]3)C=C2OC)c1C`, the growth was -61.2% (active).

For `O=C(Nc1ccc(OS(=O)(=O)c2ccc(F)cc2)cc1)C1CCCCCC1`, the growth was 92.1%.

As to `COc1ccc(Nc2nnc(-c3ccc(OC)c(OC)c3)o2)cc1`, the growth was 90.9%.

Regarding `CS(=O)(=O)Nc1cc(-c2ccc3ncnc(Nc4ccc5c(cnn5Cc5cccc(F)c5)c4)c3c2)cnc1Cl`, the growth was 0.881% (active).

Consider `O=C(CN1CCCCC1)Nc1nc(-c2cc3ccccc3oc2=O)cs1`, for which the growth is 88.7%.

As to `Cc1ccc(Nc2cc(N)nc(N)n2)cc1Cl`, the growth was 74.7%.

With `CC/C(=C(/c1ccc(Cl)cc1)c1ccc(OCCN(C)C)cc1)c1ccc(Cl)cc1`, the growth is 20.5%.

With `O=c1c2ccccc2n2cnc3ccc(Cl)c1c32`, the growth is 75%.

Regarding `N#CSc1c[nH]c2cccc(/C=C/C(=O)/C=C(/C=C/c3cccc4[nH]cc(SC#N)c34)OB(F)F)c12`, the growth was -22.6% (active).

For `Cc1cc(C)c2c(c1)N(C)c1ncnc(-n3cnc4cc(C)ccc43)c1CC2C` (centres undefined), the growth is 17.1%.

Consider `N=C(N)c1ccc(-c2ccc(-c3ccccc3)o2)cc1`, for which the growth was -57.2% (active).

In the case of `COC(=O)c1c(C)nc(C)c2c1C(=O)C(Br)=C(NCc1ccccc1)C2=O`, the growth was -30.2% (active).

Take `COc1ccc(/C=C(\C#N)n2nnc3cc(Cl)ccc32)cc1`: the growth was 1.74% (active).

As for `COc1cc2c(c(OC)c1OC)CCC(c1cccc(C(=O)Nc3cccc(Cl)c3)c1)O2` (centres undefined), the growth is 73%.

On to `COc1ccc(Nc2ncc(Br)c(NCCCNC(=O)C3CCCC3)n2)cc1`, for which the growth was 41.8%.
